The target in assay [1] is Tumor necrosis factor receptor superfamily member 10B (Homo sapiens) (UniProt O14763). Description: viability loss of caspase-8 NB7 cells with TRAIL – with/without TRAIL, luminescence panel, confirmation (AID 651596). The settings on record: NB7 neuroblastoma + caspase-8, TRAIL sensitization, NB7 Caspase-8, with TRAIL, mean of runs, at 10 µM, stronger effect = higher value.
Assay in assay [2]: as above
The settings on record: NB7 neuroblastoma + caspase-8, without TRAIL, NB7 Caspase-8, without TRAIL, mean of runs, at 10 µM.

Tumor necrosis factor receptor superfamily member 10B (Homo sapiens), sequence (O14763 whole entry, looked up): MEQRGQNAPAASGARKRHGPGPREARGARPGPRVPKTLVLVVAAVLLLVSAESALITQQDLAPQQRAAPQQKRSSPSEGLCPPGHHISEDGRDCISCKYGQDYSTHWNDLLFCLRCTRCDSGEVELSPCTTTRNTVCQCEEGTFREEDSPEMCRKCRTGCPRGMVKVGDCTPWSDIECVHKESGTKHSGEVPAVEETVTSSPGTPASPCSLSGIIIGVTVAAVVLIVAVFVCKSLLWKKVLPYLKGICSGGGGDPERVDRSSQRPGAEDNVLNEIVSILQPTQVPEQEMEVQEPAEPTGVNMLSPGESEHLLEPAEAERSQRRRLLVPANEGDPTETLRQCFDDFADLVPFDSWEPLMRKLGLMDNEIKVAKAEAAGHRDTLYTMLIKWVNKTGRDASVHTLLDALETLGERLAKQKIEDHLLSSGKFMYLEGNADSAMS

Consider `Cc1cccc2sc(NNC(=O)c3ccc(S(=O)(=O)N4CCCC(C)C4)cc3)nc12` (stereo not given), for which the values for the activity in assay [1] and in assay [2] were 51.8% and 42.3%, respectively.
In the case of `COc1ccc(Cn2c(SCc3ccc(C)cc3)nc3cc(OC)c(OC)cc3c2=N)cc1Cl`, the activity in assay [1] turned out to be 99%; in assay [2], 99.3%.
`Cc1ccc(/C=N/NC(=O)c2nn(C)cc2Cl)cc1`: the activity turned out to be 62.2% in assay [1] and 36% in assay [2].
For `COc1ccc(-c2ccc(NC(=O)c3ccco3)cc2)nn1` the same measures were 91% and 89.9%.
Consider `N#C/C(=C\c1cc(Cl)cc(Cl)c1O)C(=O)NC1CCCCC1`, for which the activity in assay [1] amounted to 26.5%; in assay [2], 47.6%.
For `O=C(CCl)N(c1ccccc1)c1c[nH]c2ccccc12`, the activity in assay [1] stood at 99.5%; in assay [2], 99%.
`O=C(c1ccncc1)N1CCN(c2cc(-c3ccccc3)nc3cc(-c4cccc(Cl)c4)nn23)CC1`: the activity was -0.725% in assay [1] and -15.8% in assay [2].
For the compound `C/C(=N\Nc1nc(C)cc(-c2ccccc2)n1)c1cccc(N)c1`, the results for the activity in assay [1] and in assay [2] were 41.5% and 32.7%, respectively.
Take `Nc1c(-c2ccccc2)cnc2cc(-c3ccccc3)nn12`: the results for the activity in assay [1] and in assay [2] were 73% and 67.4%, respectively.
Consider `CCN1CCN(c2ccc(S(=O)(=O)N3CCCCC3)cc2NC(=O)c2ccc([N+](=O)[O-])s2)CC1`, for which the activity in assay [1] was determined as 49.6%; in assay [2], 54.1%.
On to `COc1ccc(-c2cc3nc4n(c(=O)c3s2)CCC4)cc1`, for which the activity in assay [1] is 71.1%; in assay [2], 70.4%.
With `Cc1cccc(NC(=O)c2nc[nH]c2C(=O)N[C@@H](CCCCNC(=O)OC(C)(C)C)C(=O)OC(C)(C)C)c1`, the values for the activity in assay [1] and in assay [2] were 80.3% and 77%, respectively.
Consider `Cc1cccc(NC(=S)NNC(=O)c2ccc3c(c2)OCO3)c1`, for which the activity in assay [1] was 39.1%; in assay [2] it was 49.8%.
For the compound `O=C(Nc1ccc2c(c1)OCCO2)c1ccc(Cl)cc1`, the activity was 66.3% in assay [1] and 69.5% in assay [2].
The like results for `OCC1OC(n2cnc3c(=S)nc[nH]c32)CC1O` (stereo not given) were, in that order, 31.4% and 35.7%.
